Measurements published in PubChem BioAssay (Tox21).
“And” between values parts separate entries of the source, which are not always exact repeats. Equal values may be shown once. Results filed as inconclusive are left out. Entries that show only a call come without a potency. A structure can be active in one record and inactive in another. The source made the active and inactive calls. Unless noted, calls follow the shape of the dose curve; as a rule, active = well fitted curve in the direction sought with a large enough effect in the repeat runs; inconclusive = weak or mixed curves; inactive = no such curve, though single readings can be large; an effect the other way counts as inactive or inconclusive.

Assay: qHTS assay for small molecule disruptors of the mitochondrial membrane potential - cell viability (AID 720634; calls by dose curve; also: nearly all actives have a fitted effect of over 20% in size; also: potency is read from the fitted curve at half-maximal effect)
Conditions: HepG2 viability, ATP luminescence (CellTiter-Glo), 1 h; series mostly up to 83.2 µM
Method in brief: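 ATP-based luminescent viability readout (CellTiter-Glo, 30 min, room temperature) in HepG2 cells multiplexed with the m-MPI membrane potential dye; compound exposure lasted 1 hr at 37 C.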

Row | Compound | Potency
1 | c1cc(-c2ccncc2)ccn1 | inactive
2 | CCCCNS(=O)(=O)c1ccccc1 | inactive
3 | CC(=O)Oc1ccccc1C(=O)Nc1ncc([N+](=O)[O-])s1 | 0.556 µM (active)
4 | C#C[C@]1(O)CC[C@H]2[C@@H]3CCc4cc(OC)ccc4[C@H]3CC[C@@]21C | inactive
5 | c1ccc2c(c1)c1cccc3ccc4cccc2c4c31 | inactive
6 | O=C(OCc1ccccc1)c1ccccc1O | inactive
7 | Cc1cccc([N+](=O)[O-])c1C | inactive
8 | Nc1ncn([C@@H]2O[C@H](CO)[C@@H](O)[C@H]2O)c(=O)n1 | inactive
9 | Cc1[nH]c(=O)c(C#N)cc1-c1ccncc1 | inactive
10 | CC(C)=CCC/C(C)=C\CO | inactive
11 | COC(=O)CCC(=O)OC | inactive
12 | CCC(C)CO (stereo unspecified) | inactive
13 | Cc1cccc(C(=O)O)c1 | inactive
14 | C[C@]12CC[C@H]3[C@@H](CCC4=CC(=O)CC[C@@]43C)[C@@H]1CC[C@@H]2C(=O)CO | inactive
15 | O=C1c2cccc(O)c2C(=O)c2c(O)cccc21 | inactive
16 | O=C(c1ccc(OCCN2CCCCC2)cc1)c1c(-c2ccc(O)cc2)sc2cc(O)ccc12 | inactive
17 | CNCCCC12CCC(c3ccccc31)c1ccccc12 | inactive
18 | CCOCCOCCO | inactive

Row | Compound | Potency
19 | Cc1c(OCC(F)(F)F)ccnc1CS(=O)c1nc2ccccc2[nH]1 (stereo unspecified) | inactive
20 | C[Si](C)(C)O[Si](C)(C)C | inactive
21 | OC(CCl)CCl | inactive
22 | CC(=O)CC/C=C(\C)CCC=C(C)C | inactive
23 | CC(=O)c1ccccn1 | inactive
24 | C[C@]12CCC(=O)C=C1CC[C@@H]1[C@@H]2C(=O)C[C@@]2(C)[C@H]1CC[C@]2(O)C(=O)CO | inactive
25 | CC(C)OB(OC(C)C)OC(C)C | inactive
26 | CC(C)CC(C)(O)C#CC(C)(O)CC(C)C (stereo unspecified) | inactive
27 | C=CC(C)(CCC=C(C)C)OC(C)=O (stereo unspecified) | inactive
28 | c1ccc2c(c1)Oc1ccccc1S2 | inactive
29 | CC(C)OC=O | inactive
30 | O=C=Nc1ccc(Cc2ccc(N=C=O)cc2)cc1 | inactive
31 | OCCO | inactive
32 | C=C(C)C(=O)OCCOC(=O)C(=C)C | inactive
33 | Brc1cc(Oc2cc(Br)c(Br)c(Br)c2Br)c(Br)c(Br)c1Br | inactive
34 | NNc1ccc(C(=O)O)cc1 | inactive
35 | CN(C)c1nc(N(C)C)nc(N(C)C)n1 | inactive
36 | CCCCCCCCCCCO | inactive

Assay: qHTS assay for small molecule disruptors of the mitochondrial membrane potential (AID 720635); also: potency is read from the fitted curve at half-maximal effect
Conditions: HepG2 mitochondrial membrane potential, Mito-MPS dye ratio; series mostly up to 83.2 µM
Method in brief: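 Mitochondrial membrane potential tracked with Mito-MPS dye, red aggregates (ex 540/em 590 nm) against green monomers (ex 490/em 535 nm). Compound treatment 1 hr at 37C, dye 30 min in HepG2.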

Row | Compound | Potency
37 | CCCCNS(=O)(=O)c1ccccc1 | 48.6 µM (active)
38 | CC(=O)Oc1ccccc1C(=O)Nc1ncc([N+](=O)[O-])s1 | 1.5 µM (active) and 351 nM (active)
39 | C#C[C@]1(O)CC[C@H]2[C@@H]3CCc4cc(OC)ccc4[C@H]3CC[C@@]21C | 19.3 µM (active)
40 | c1ccc2c(c1)c1cccc3ccc4cccc2c4c31 | 30.6 µM (active)
41 | O=C(OCc1ccccc1)c1ccccc1O | 61.1 µM (active)
42 | Cc1cccc([N+](=O)[O-])c1C | inactive
43 | Nc1ncn([C@@H]2O[C@H](CO)[C@@H](O)[C@H]2O)c(=O)n1 | inactive
44 | COC(=O)CCC(=O)OC | inactive
45 | CCC(C)CO (stereo unspecified) | inactive
46 | Cc1cccc(C(=O)O)c1 | inactive
47 | C[C@]12CC[C@H]3[C@@H](CCC4=CC(=O)CC[C@@]43C)[C@@H]1CC[C@@H]2C(=O)CO | inactive
48 | O=C1c2cccc(O)c2C(=O)c2c(O)cccc21 | 2.37 µM (active) and 3.1 µM (active)
49 | O=C(c1ccc(OCCN2CCCCC2)cc1)c1c(-c2ccc(O)cc2)sc2cc(O)ccc12 | 4.22 µM (active) and 1.72 µM (active) and 4.33 µM (active)
50 | Cc1c(OCC(F)(F)F)ccnc1CS(=O)c1nc2ccccc2[nH]1 (stereo unspecified) | 54.5 µM (active)
51 | C[Si](C)(C)O[Si](C)(C)C | inactive
52 | CC(=O)CC/C=C(\C)CCC=C(C)C | inactive
53 | CC(=O)c1ccccn1 | inactive
54 | CC(C)OB(OC(C)C)OC(C)C | inactive
55 | CC(C)CC(C)(O)C#CC(C)(O)CC(C)C (stereo unspecified) | 47.6 µM (active) and 48.6 µM (active)
56 | C=CC(C)(CCC=C(C)C)OC(C)=O (stereo unspecified) | inactive
57 | CC(C)OC=O | inactive
58 | O=C=Nc1ccc(Cc2ccc(N=C=O)cc2)cc1 | inactive
59 | OCCO | inactive
60 | C=C(C)C(=O)OCCOC(=O)C(=C)C | inactive
61 | CN(C)c1nc(N(C)C)nc(N(C)C)n1 | inactive
62 | CCCCCCCCCCCO | inactive and 21.7 µM (active)

Assay: qHTS assay to test for compound auto fluorescence at 590 nm (red) in HepG2 cells (AID 720674)
Conditions: HepG2 autofluorescence, red 540/590 nm, 1 h; series mostly up to 91.3 µM
Method in brief: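 We screened compounds on adherent HepG2 cells, incubating them for an hour at 37 C in 5% CO2 before reading emission at 590 nm under 540 nm excitation; values reflect equivalence to Rose Bengal sodium fluorescence.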

Row | Compound | Potency | fluorescence, relative to Rose Bengal
63 | c1cc(-c2ccncc2)ccn1 | inactive | –
64 | CCCCNS(=O)(=O)c1ccccc1 | inactive | –
65 | CC(=O)Oc1ccccc1C(=O)Nc1ncc([N+](=O)[O-])s1 | inactive | –
66 | C#C[C@]1(O)CC[C@H]2[C@@H]3CCc4cc(OC)ccc4[C@H]3CC[C@@]21C | inactive | –
67 | c1ccc2c(c1)c1cccc3ccc4cccc2c4c31 | inactive | –
68 | O=C(OCc1ccccc1)c1ccccc1O | inactive | –
69 | Cc1cccc([N+](=O)[O-])c1C | inactive | –
70 | Nc1ncn([C@@H]2O[C@H](CO)[C@@H](O)[C@H]2O)c(=O)n1 | inactive | –
71 | CC(=O)C1(C)CC2=C(CCCC2(C)C)CC1C (stereo unspecified) | inactive | –
72 | Cc1[nH]c(=O)c(C#N)cc1-c1ccncc1 | inactive | –
73 | CC(C)=CCC/C(C)=C\CO | inactive | –
74 | COC(=O)CCC(=O)OC | inactive | –
75 | CCC(C)CO (stereo unspecified) | inactive | –
76 | Cc1cccc(C(=O)O)c1 | inactive | –
77 | C[C@]12CC[C@H]3[C@@H](CCC4=CC(=O)CC[C@@]43C)[C@@H]1CC[C@@H]2C(=O)CO | inactive | –
78 | O=C1c2cccc(O)c2C(=O)c2c(O)cccc21 | inactive | –
79 | O=C(c1ccc(OCCN2CCCCC2)cc1)c1c(-c2ccc(O)cc2)sc2cc(O)ccc12 | inactive | –
80 | CNCCCC12CCC(c3ccccc31)c1ccccc12 | inactive | –
81 | CCOCCOCCO | inactive | –
82 | Cc1c(OCC(F)(F)F)ccnc1CS(=O)c1nc2ccccc2[nH]1 (stereo unspecified) | inactive | –

Row | Compound | Potency | fluorescence, relative to Rose Bengal
83 | C[Si](C)(C)O[Si](C)(C)C | inactive | –
84 | C#C[C@]1(O)CC[C@H]2[C@@H]3CCC4=Cc5oncc5C[C@]4(C)[C@H]3CC[C@@]21C | inactive | –
85 | OC(CCl)CCl | inactive | –
86 | CC(=O)CC/C=C(\C)CCC=C(C)C | inactive | –
87 | CC(=O)c1ccccn1 | inactive | –
88 | C[C@]12CCC(=O)C=C1CC[C@@H]1[C@@H]2C(=O)C[C@@]2(C)[C@H]1CC[C@]2(O)C(=O)CO | inactive | –
89 | CC(C)OB(OC(C)C)OC(C)C | inactive | –
90 | CC(C)CC(C)(O)C#CC(C)(O)CC(C)C (stereo unspecified) | inactive | –
91 | C=CC(C)(CCC=C(C)C)OC(C)=O (stereo unspecified) | inactive | –
92 | c1ccc2c(c1)Oc1ccccc1S2 | inactive | –
93 | CC(C)OC=O | inactive | –
94 | O=C=Nc1ccc(Cc2ccc(N=C=O)cc2)cc1 | inactive | –
95 | OCCO | inactive | –
96 | CC1=CCC(C(C)(C)O)CC1 (stereo unspecified) | inactive | –
97 | C=C(C)C(=O)OCCOC(=O)C(=C)C | inactive | –
98 | Brc1cc(Oc2cc(Br)c(Br)c(Br)c2Br)c(Br)c(Br)c1Br | inactive | –
99 | NNc1ccc(C(=O)O)cc1 | inactive | –
100 | CN(C)c1nc(N(C)C)nc(N(C)C)n1 | – | 0.105% [at 18.6 µM] (inactive) and 0.0838% [at 3.72 µM] (inactive)
101 | CCCCCCCCCCCO | inactive | –
